For some of these results: Measured potencies and affinities stand elsewhere.
Experiments:
Set-up in all cases: scale not given: direction of the effect not stated beside the values
[1] = biological target: Protein translocase subunit SecA (Escherichia coli (strain K12)) (UniProt P10408); experiment: Assay to Identify E. coli SecA ATPase Inhibitors; format: functional; conditions: 30 µM
[2] = biological target: T1, Ubiquitin-activating enzyme e1, putative (Leishmania donovani (strain BPK282A1)) (UniProt E9BSI1); experiment: Leishmania donovani Ubiquitin Activating Enzyme (LdE1); format: functional; conditions: 30 µM
T1 sequence (whole entry): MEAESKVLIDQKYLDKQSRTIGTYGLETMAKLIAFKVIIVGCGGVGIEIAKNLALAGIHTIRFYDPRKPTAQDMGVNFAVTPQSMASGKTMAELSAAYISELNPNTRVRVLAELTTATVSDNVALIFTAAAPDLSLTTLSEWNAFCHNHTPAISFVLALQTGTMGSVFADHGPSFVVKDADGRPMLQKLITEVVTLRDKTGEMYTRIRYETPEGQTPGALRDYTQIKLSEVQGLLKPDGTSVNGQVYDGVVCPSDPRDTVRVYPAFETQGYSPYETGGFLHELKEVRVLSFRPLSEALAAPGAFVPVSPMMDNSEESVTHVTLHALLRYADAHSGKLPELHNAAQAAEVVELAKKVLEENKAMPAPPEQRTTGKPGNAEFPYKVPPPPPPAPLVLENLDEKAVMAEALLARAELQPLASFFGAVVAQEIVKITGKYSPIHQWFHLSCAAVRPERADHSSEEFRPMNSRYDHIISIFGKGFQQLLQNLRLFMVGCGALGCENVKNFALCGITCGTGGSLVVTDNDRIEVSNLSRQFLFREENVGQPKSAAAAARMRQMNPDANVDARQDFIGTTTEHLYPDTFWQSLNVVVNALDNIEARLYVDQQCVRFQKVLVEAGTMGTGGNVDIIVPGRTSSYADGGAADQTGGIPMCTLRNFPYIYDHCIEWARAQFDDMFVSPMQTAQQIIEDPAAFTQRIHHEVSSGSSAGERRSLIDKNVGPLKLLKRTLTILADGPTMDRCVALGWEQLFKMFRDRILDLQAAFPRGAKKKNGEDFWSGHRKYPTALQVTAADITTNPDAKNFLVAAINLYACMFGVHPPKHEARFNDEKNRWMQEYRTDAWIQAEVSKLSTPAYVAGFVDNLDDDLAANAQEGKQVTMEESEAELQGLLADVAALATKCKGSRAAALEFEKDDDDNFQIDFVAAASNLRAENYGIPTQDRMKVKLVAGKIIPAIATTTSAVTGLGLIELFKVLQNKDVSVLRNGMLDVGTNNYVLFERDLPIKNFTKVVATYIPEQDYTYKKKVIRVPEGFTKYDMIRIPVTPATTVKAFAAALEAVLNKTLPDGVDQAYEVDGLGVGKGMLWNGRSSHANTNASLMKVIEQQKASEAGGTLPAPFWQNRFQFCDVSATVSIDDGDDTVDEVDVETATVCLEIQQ

[3] = biological target: AMP-activated protein kinase, AMPK (Homo sapiens) (UniProt P54646+O43741+P54619+Q9UGJ0+Q9Y478+Q13131+Q9UGI9); experiment: AMP-dependent Kinase enzyme assay. An in vitro enzyme assay that detects ADP turnover that is directly proportional to AMPK activity. This uses naive AMPK that is activated during the assay with MK-8722; format: functional; conditions: 30 µM
[4] = biological target: Sialic acid-binding Ig-like lectin 9 (Homo sapiens) (UniProt Q9Y336); experiment: Hs-Siglec9 ALPHAscreen SOP 20170721; conditions: 10 µM
[5] = test system: Trypanosoma cruzi; experiment: Trypanosoma cruzi phosphomannomutase and mannose-1-phosphate guanylyltransferase assay; format: functional; conditions: 10 µM
[6] = biological target: T2, Arginase-2, mitochondrial (Homo sapiens) (UniProt P78540); experiment: in vitro enzyme assay to detect the production of urea directly proportional to the activity of Arginase II; format: functional; conditions: 33.3 µM; note: in the data most compounds retested in dose-response had high values
T2 sequence (whole entry): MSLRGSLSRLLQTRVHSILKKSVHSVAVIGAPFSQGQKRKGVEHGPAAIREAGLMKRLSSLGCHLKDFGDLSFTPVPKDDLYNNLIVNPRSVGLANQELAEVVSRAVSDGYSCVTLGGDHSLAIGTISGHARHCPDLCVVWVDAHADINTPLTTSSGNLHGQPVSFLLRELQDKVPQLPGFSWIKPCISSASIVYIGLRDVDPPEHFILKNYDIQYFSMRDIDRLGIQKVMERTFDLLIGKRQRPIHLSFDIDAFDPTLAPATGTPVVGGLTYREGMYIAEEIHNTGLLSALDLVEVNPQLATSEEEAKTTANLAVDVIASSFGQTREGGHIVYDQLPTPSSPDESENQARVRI

[7] = biological target: T3, Proteasome subunit beta (Trypanosoma cruzi) (UniProt O96673); experiment: Trypanosoma cruzi proteasome chymotrypsin-like activity (TcProtChymo) assay.; note: in the data most compounds retested in dose-response had high values; format: functional; conditions: 9.37 µM
T3 sequence (whole entry): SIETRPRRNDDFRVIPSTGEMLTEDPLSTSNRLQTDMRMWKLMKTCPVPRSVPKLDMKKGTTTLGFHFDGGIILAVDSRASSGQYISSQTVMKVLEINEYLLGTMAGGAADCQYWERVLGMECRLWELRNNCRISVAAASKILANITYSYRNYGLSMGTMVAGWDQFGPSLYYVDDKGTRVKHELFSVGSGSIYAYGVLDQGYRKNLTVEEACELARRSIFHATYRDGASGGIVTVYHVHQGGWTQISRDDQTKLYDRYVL

[8] = species: Homo sapiens; experiment: To identify inhibition of the IFN signalling (Jak-Stat) pathway via expression of an eGFP reporter gene under the control of an IFN-stimulated response element (ISRE) containing MxA promoter.; format: functional; conditions: 30 µM
[9] = biological target: T4, Tyrosyl-tRNA synthetase, putative (Trypanosoma cruzi (strain CL Brener)) (UniProt Q4DSP6); experiment: Trypanosoma cruzi tyrosyl tRNA synthetase (TcYRS) _High Tyrosine SOP; format: functional; conditions: 30 µM; note: in the data most compounds retested in dose-response had high values
T4 sequence (whole entry): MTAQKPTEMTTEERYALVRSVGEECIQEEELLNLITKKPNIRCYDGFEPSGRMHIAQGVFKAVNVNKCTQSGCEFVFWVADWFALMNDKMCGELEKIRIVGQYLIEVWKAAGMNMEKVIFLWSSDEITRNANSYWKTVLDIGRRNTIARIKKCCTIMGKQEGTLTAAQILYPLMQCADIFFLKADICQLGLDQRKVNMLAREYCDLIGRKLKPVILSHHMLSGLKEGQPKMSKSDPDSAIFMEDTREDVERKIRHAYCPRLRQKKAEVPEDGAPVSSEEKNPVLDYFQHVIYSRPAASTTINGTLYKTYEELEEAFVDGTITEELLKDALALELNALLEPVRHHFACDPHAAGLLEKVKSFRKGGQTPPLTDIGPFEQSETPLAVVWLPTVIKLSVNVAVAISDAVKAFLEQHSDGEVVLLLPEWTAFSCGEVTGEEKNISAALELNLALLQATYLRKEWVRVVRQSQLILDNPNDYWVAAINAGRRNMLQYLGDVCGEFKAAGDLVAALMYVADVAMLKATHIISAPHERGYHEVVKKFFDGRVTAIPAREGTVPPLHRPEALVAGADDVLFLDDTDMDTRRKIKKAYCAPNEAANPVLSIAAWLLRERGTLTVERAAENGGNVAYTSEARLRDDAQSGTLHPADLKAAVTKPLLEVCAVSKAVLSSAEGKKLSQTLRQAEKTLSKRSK

[10] = biological target: T4, Tyrosyl-tRNA synthetase, putative (Trypanosoma cruzi (strain CL Brener)); experiment: Trypanosoma cruzi tyrosyl tRNA synthetase (TcYRS) SOP; format: functional; conditions: 30 µM
[11] = biological target: Chromo domain-containing protein 1 (Saccharomyces cerevisiae (strain ATCC 204508 / S288c) (Baker's yeast)) (UniProt P32657); experiment: ScCHD-1 Enzyme Inhibition Assay; format: functional; conditions: 30 µM; note: in the data most compounds retested in dose-response had high values
Sequence of Chromo domain-containing protein 1 (Saccharomyces cerevisiae (strain ATCC 204508 / S288c) (Baker's yeast)) (P32657 whole entry, the tested form may be a part): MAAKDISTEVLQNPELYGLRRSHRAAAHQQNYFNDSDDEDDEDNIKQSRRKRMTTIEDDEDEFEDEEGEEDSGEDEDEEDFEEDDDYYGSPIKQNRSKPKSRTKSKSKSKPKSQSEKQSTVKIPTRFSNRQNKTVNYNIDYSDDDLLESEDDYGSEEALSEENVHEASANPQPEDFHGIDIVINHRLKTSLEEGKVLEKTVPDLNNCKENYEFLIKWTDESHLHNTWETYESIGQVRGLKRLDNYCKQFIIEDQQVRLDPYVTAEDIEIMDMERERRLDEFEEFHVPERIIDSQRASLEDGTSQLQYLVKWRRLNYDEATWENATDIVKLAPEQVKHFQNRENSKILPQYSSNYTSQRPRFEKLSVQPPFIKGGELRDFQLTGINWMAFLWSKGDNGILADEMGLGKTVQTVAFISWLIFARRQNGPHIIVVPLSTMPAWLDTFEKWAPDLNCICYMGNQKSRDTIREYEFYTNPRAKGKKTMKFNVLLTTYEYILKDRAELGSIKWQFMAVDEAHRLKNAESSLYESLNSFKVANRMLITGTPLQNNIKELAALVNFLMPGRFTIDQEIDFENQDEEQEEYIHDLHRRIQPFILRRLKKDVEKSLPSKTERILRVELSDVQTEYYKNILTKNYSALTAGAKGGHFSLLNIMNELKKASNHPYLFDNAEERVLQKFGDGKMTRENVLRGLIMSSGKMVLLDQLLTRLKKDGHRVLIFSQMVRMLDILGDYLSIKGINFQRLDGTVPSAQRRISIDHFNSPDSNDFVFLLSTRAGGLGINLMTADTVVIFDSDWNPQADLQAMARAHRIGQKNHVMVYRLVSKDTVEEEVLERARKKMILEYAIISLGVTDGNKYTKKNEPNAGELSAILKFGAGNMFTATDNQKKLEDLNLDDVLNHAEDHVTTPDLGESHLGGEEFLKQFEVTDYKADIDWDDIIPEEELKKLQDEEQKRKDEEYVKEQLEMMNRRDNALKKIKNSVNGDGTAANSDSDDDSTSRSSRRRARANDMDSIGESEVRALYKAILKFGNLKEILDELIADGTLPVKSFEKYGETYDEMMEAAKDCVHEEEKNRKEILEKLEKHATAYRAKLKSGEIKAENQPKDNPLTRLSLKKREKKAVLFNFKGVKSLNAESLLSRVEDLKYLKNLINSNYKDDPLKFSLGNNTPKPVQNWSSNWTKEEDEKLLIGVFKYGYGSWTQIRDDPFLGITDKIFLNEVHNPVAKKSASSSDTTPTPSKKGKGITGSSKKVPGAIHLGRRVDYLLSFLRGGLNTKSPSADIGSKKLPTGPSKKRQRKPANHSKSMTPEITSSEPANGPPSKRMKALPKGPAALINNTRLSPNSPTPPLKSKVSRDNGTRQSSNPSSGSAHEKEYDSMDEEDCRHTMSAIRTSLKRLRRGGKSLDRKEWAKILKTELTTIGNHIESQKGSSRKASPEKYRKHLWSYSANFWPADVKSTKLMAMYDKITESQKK

Sequence of Sialic acid-binding Ig-like lectin 9 (Homo sapiens) (Q9Y336 whole entry): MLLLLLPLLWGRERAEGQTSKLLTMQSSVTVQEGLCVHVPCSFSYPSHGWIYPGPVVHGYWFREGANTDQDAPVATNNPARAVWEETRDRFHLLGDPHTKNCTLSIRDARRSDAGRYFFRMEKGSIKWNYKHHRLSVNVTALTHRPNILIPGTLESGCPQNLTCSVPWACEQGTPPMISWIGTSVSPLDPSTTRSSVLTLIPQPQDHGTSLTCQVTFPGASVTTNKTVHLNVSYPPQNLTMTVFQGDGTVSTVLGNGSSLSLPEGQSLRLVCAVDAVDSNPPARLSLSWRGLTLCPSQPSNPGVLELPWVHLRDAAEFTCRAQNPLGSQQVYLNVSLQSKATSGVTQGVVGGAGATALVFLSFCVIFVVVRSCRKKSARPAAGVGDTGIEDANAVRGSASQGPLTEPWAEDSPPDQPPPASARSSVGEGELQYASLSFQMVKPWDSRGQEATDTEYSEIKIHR
Sequence of Protein translocase subunit SecA (Escherichia coli (strain K12)) (P10408 whole entry): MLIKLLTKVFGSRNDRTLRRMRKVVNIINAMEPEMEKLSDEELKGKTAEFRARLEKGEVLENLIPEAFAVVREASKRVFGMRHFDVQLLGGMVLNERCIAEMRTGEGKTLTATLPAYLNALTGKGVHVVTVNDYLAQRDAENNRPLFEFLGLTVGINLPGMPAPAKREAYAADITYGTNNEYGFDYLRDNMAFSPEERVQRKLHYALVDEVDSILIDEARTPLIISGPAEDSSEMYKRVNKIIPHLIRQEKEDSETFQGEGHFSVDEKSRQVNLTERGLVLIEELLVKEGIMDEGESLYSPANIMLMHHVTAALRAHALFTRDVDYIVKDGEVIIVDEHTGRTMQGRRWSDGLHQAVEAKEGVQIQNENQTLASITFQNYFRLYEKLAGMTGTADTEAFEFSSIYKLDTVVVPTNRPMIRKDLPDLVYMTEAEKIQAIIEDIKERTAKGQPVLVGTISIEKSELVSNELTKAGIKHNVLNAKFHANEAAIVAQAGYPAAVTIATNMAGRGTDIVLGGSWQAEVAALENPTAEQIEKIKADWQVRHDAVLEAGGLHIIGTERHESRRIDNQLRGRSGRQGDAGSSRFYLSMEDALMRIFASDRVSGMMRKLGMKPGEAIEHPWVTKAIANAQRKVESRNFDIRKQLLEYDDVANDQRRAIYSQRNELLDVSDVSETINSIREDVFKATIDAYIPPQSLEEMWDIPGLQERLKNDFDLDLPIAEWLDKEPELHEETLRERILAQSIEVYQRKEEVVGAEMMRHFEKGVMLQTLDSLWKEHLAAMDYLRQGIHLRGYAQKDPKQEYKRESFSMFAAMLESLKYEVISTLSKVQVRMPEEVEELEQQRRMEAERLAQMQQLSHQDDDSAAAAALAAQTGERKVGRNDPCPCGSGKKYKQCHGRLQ

| SMILES | Percent Effect [1] | Percent Effect [2] | Percent Effect [3] | Percent Effect [4] | Percent Effect [5] | Percent Effect [6] | Percent Effect [7] | Percent Effect [8] | Percent Effect [9] | Percent Effect [10] | Percent Effect [11] |
| --- | --- | --- | --- | --- | --- | --- | --- | --- | --- | --- | --- |
| COc1ccccc1CC(=O)NS(=O)(=O)c1cncc(Br)c1 | -4.15% | 2.6% | 4.69% | -5.24% | -1.87% | 2.13% | 1.35% | 21.7% | -4.85% | -4.88% | -7.14% |
| CCOCc1cccc(S(=O)(=O)N2CCSCC2)c1 | -3.9% | 1.33% | 4.84% | 4.89% | -6.09% | 0.88% | 7.58% | 5.82% | 4.23% | -2.56% | -3.83% |
| Cn1cc(-c2csc(N3CCN(C(=O)OC(C)(C)C)CC3)n2)cn1 | -0.688% | 4.17% | -13.6% | 7.74% | 1.85% | 30.5% | 8.42% | 57.3% | 10.5% | 12.8% | -1.57% |
| CC(C)CN1CCN(Cc2nc3ccccc3[nH]2)[C@H]2CS(=O)(=O)C[C@H]21 | -0.363% | 10.8% | 1.86% | -1.7% | -6.35% | 2.73% | 5.41% | 0.0398% | 14% | 23.5% | -6.24% |
| CC(N(C)Cc1nc2c(cnn2C)c(=O)[nH]1)C(C)(C)C (stereo not given) | -4.87% | 13.5% | -4.12% | 2.57% | -10.1% | 2.03% | 7.72% | 24.6% | -1.98% | 3.66% | -4.7% |
| O=C(Cn1nc2c(cc1=O)CSCC2)NC(Cc1ccccc1)C(=O)O (stereo not given) | -6.43% | 20% | -8.36% | 1.5% | 7.47% | 89.3% | 15% | 7.8% | -2.12% | 15.4% | -19% |
| COc1ccccc1CC(=O)N1CCCC(n2nc(C)cc2C)C1 (stereo not given) | 4.86% | 0% | 2.98% | -5.42% | -1.23% | 5.32% | 1.06% | 2.12% | -0.493% | -3.8% | -0.887% |
| CC(c1ccc(Cl)cc1)N1CCN(CCNS(C)(=O)=O)CC1 (stereo not given) | -4% | -2.7% | -2.79% | 66.6% | 3.28% | 0.952% | 10.7% | 4.77% | 4.76% | 19.5% | -8.23% |
| Cc1nc(CN2C[C@@H]3CN(C(=O)C4CC4)C[C@@H]3C2=O)cs1 | -1.35% | 18.9% | 1.84% | -11.9% | -5.57% | 4.78% | 14.9% | 18.6% | 1.08% | 10.3% | -6.89% |
| CCSCCNC(=O)C(c1cccc(F)c1)N(C)C (stereo not given) | -5.79% | 8.11% | -0.968% | -3.42% | -4.44% | -0.952% | 13.8% | 20.7% | 6.88% | 7.32% | -3.55% |
| COc1c(CNC2CCOc3ccccc32)c(C(C)C)nn1C (stereo not given) | -0.153% | -48.6% | -2.39% | 7.95% | 1.58% | 0.924% | 3.95% | 0.812% | 7.92% | 18.3% | -6.55% |
| CNC(=O)CSc1nc2c(cnn2Cc2ccc(F)cc2)c(=O)[nH]1 | -1.62% | 11% | 8.78% | 2.62% | -3.33% | 0% | 16.5% | 33.3% | 0% | 10% | -6.75% |
| Cc1ccc(-c2ncc(C(=O)NCCS(N)(=O)=O)s2)c(C)c1 | -7.16% | 5.41% | -2.36% | 0.84% | -5% | -3.61% | 9.55% | 21.4% | 0.493% | -1.24% | -4.18% |
| O=C(CCc1cc(O)no1)N1CCCC(COc2ccc(F)cc2)C1 (stereo not given) | -4.75% | 20.8% | -16.4% | 26.7% | 3.6% | 0.442% | 14% | -9.73% | 5.26% | 10.3% | -11.2% |
| CSCC(CCO)NC(=O)Nc1cc(C)ccc1C (stereo not given) | -3.37% | 2.74% | 0.417% | -7.14% | -7.83% | 4.09% | 15.3% | 5.34% | 1.07% | 5% | -3.27% |
| CCn1cc(NC(=O)NCC(c2cccs2)N(C)C)cn1 (stereo not given) | 0.424% | 18.4% | -2.49% | 5.82% | -3.76% | -3.83% | 7.69% | 2.58% | 5.39% | 19.5% | -7.09% |
| COCCN1CCC2(CCCN(C(=O)c3cnoc3C)C2)C1=O (stereo not given) | 0.295% | 8.22% | 3.34% | 5.08% | -6.55% | -3.19% | 12.2% | 0.796% | 4.17% | 3.7% | -5.73% |
| c1ccc(Cn2cc(CNCC3CCCN3c3cccnn3)cn2)cc1 (stereo not given) | -3.01% | 7.89% | -1.98% | -4.74% | 1.96% | -7.55% | 15.5% | 1.15% | 15.3% | 28.4% | -4.79% |
| Cc1nc(CN(C)C2CCN(Cc3ccc4c(c3)OCCO4)C2)no1 (stereo not given) | -7.11% | 13% | -0.861% | -3.18% | 5.39% | 1.9% | 2.83% | -7.46% | 5.71% | 11.8% | -17.4% |
| Cc1cc(C2CCCN(C(=O)CN3CCN(C)CC3)C2)n[nH]1 (stereo not given) | -0.557% | 13.5% | -4.16% | 2.41% | 2.32% | -4.25% | 16.9% | 16.2% | 6.93% | 18.3% | -5.49% |

From ChEMBL document CHEMBL3988442, “University of Dundee, Small-Polar-MMV Screening Library” (2021)
